# Counter-ions that a name gives are not always drawn.
# Test system: Danio rerio larvae (5 dpf)
# Assay: combined upward orientation toward moving lines (periods 7-14) minus DMSO control (percentage points); higher = more orientation with moving lines than DMSO larvae
# Details: 10 µM; exposure time: 3 h pre-incubation + 3 h imaging
# Description: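 Wild-type 5 dpf zebrafish larvae (n=48 per drug, 96-well plates, 28.5 °C) were exposed to Tocris FDA-approved library compounds at 10 µM (0.1% DMSO) for 3 h before and 3 h during imaging. Images were taken every 6 s during visual (moving coloured lines) and acoustic stimuli, and larvae were tracked with the DeepLabCut-based Z-LaP Tracker. Each behavioural measure is the treated-group mean minus the DMSO vehicle control mean (n=844), in percentage points. This mapping covers compounds with 4-character plate codes.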
row,Compound,combined upward orientation toward moving lines
1,CCCCCCCCc1ccc(CCC(N)(CO)CO)cc1,-8.46
2,Cc1cn([C@H]2C=C[C@@H](CO)O2)c(=O)[nH]c1=O [Stavudine],-0.971
3,CC(C)n1c(/C=C/C(O)CC(O)CC(=O)O)c(-c2ccc(F)cc2)c2ccccc21 (stereo not given) [Fluvastatin sodium],1.58
4,Cc1c(-c2ccc(O)cc2)n(Cc2ccc(OCCN3CCCCCC3)cc2)c2ccc(O)cc12 [Bazedoxifene acetate],1.97
5,CCCCNc1cc(C(=O)O)cc(S(N)(=O)=O)c1Oc1ccccc1 [Bumetanide],-3.42
6,CCCN(CCc1cccs1)[C@H]1CCc2c(O)cccc2C1 [Rotigotine hydrochloride],-7.46
7,N#Cc1ccc(C(c2ccc(C#N)cc2)n2cncn2)cc1 [Letrozole],-1.71
8,COc1c(C)c2c(c(O)c1C/C=C(\C)CCC(=O)OCCN1CCOCC1)C(=O)OC2 [Mycophenolate mofetil],4.45
9,Cc1cc(C2CCCCC2)n(O)c(=O)c1 [Ciclopirox],-27.9
10,CN1CC[C@@H](NC(=O)Nc2ccc(C#N)cc2)C[C@@H]1c1nc2ccccc2[nH]1,4.61
11,CCC(C)(C)C(=O)O[C@H]1C[C@@H](C)C=C2C=C[C@H](C)[C@H](CC[C@@H]3C[C@@H](O)CC(=O)O3)[C@H]21 [Simvastatin],-3.05
12,Nc1ncn([C@H]2C[C@H](O)[C@@H](CO)O2)c(=O)n1 [Decitabine],-6.22
13,CC/C(=C(\c1ccccc1)c1ccc(OCCN(C)C)cc1)c1ccccc1 [Tamoxifen citrate],-3.88
14,C=CC(=O)N1CCC[C@@H](n2nc(-c3ccc(Oc4ccccc4)cc3)c3c(N)ncnc32)C1 [Ibrutinib],-3.41
15,CN(C)CCc1c[nH]c2ccc(Cn3cncn3)cc12 [Rizatriptan benzoate],-1.53
16,O=C(O)c1cc(/N=N/c2ccc(S(=O)(=O)Nc3ccccn3)cc2)ccc1O [Sulfasalazine],-3.42
17,CCOC(=O)N1CCC(=C2c3ccc(Cl)cc3CCc3cccnc32)CC1 [Loratidine],-3.52
18,O=C(O[C@@H]1C[C@@H]2C[C@H]3C[C@H](C1)N2CC3=O)c1c[nH]c2ccccc12 [Dolasetron mesylate],-0.866
19,Brc1c(NC2=NCCN2)ccc2nccnc12,-1.14
20,Cn1cnc([N+](=O)[O-])c1Sc1ncnc2[nH]cnc12 [Azathioprine],0.321

row,Compound,combined upward orientation toward moving lines
1,CCCCCOC(=O)Nc1nc(=O)n([C@@H]2O[C@H](C)[C@@H](O)[C@H]2O)cc1F [Capecitabine],-0.314
2,Cc1cccc(CN2CCN(C(c3ccccc3)c3ccc(Cl)cc3)CC2)c1 (stereo not given) [Meclizine dihydrochloride],-2.56
3,NC(=O)c1ncn([C@@H]2O[C@H](CO)[C@@H](O)[C@H]2O)n1 [Ribavirin],-1.89
4,CC(C)(C(=O)c1cccnc1)c1cccnc1 [Metyrapone],-5.62
5,CC(C)(C)NC(=O)[C@@H]1C[C@@H]2CCCC[C@@H]2CN1C[C@@H](O)[C@H](Cc1ccccc1)NC(=O)[C@H](CC(N)=O)NC(=O)c1ccc2ccccc2n1 [Saquinavir mesylate],-6.24
6,O=C1CCc2cc(OCCCCc3nnnn3C3CCCCC3)ccc2N1 [Cilostazol],-4.64
7,Clc1ccccc1C(c1ccccc1)(c1ccccc1)n1ccnc1 [Clotrimazole],-3.91
8,CN(CCOc1ccc(NS(C)(=O)=O)cc1)CCc1ccc(NS(C)(=O)=O)cc1 [Dofetilide],-4.9
9,C[C@@H](O[C@H]1OCCN(Cc2n[nH]c(=O)[nH]2)[C@H]1c1ccc(F)cc1)c1cc(C(F)(F)F)cc(C(F)(F)F)c1 [Aprepitant],4.05
10,Cc1ccccc1C(=O)Nc1ccc(C(=O)N2CCCC(O)c3cc(Cl)ccc32)c(C)c1 (stereo not given) [Tolvaptan],-0.0581
11,CN/C(=N\CCSCc1nc[nH]c1C)NC#N [Cimetidine],-0.665
12,CNC(=O)c1ccccc1Sc1ccc2c(/C=C/c3ccccn3)n[nH]c2c1 [Axitinib],4.21
13,Cc1nc(-c2ccc(OCC(C)C)c(C#N)c2)sc1C(=O)O [Febuxostat],-3.47
14,CC1CNc2c(cccc2S(=O)(=O)N[C@@H](CCCNC(=N)N)C(=O)N2CC[C@@H](C)C[C@@H]2C(=O)O)C1 (stereo not given in full) [Argatroban],0.479
15,N[C@@H]1[C@H]2CN(c3nc4c(cc3F)c(=O)c(C(=O)O)cn4-c3ccc(F)cc3F)C[C@@H]12 [Trovafloxacin mesylate],-3.7
16,CCOC(=O)[C@H](CCc1ccccc1)N[C@H]1CCc2ccccc2N(CC(=O)O)C1=O [Benazepril hydrochloride],-4.13
17,Cn1nnc2c(C(N)=O)ncn2c1=O [Temozolomide],-6.36
18,Cc1ccc(-c2cc(C(F)(F)F)nn2-c2ccc(S(N)(=O)=O)cc2)cc1 [Celecoxib],-15.8
19,COc1ccc(-c2ccc3cc(C(=O)O)ccc3c2)cc1C12CC3CC(CC(C3)C1)C2 [Adapalene],-8.09
20,CN1CC2c3ccccc3Oc3ccc(Cl)cc3C2C1 (stereo not given) [Asenapine maleate],-7.05

# — the supplement of paper PMC9950053
